Many of the other results were omitted from the sample, so the strongest signals are more common in it than they were.
Experiments:
Assay in all cases: glycan array binding signal (z-score within array); higher = stronger binding
Details in all cases: glycan notation: IUPAC condensed, linker removed
[1] = target: Gal3S(b1-4)[Fuc(a1-3)]Glc6S
In short: (§1)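 From the Consortium for Functional Glycomics database, 3228 arrays were curated, keeping only those whose protein sequence was available. Binding is given as a within-array Z-score averaged across arrays sharing a protein sequence and across linkers. Negative Z-scores can be read as non-binding.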

Gal6S(b1-4)GlcNAc6S = target: Gal6S(b1-4)GlcNAc6S
In short: as §1

GalNAc3S(b1-4)GlcNAc = target: GalNAc3S(b1-4)GlcNAc
In short: as §1

GalNAc6S(b1-4)GlcNAc = target: GalNAc6S(b1-4)GlcNAc
In short: as §1

[2] = target: Glc(a1-4)Glc(a1-4)Glc(a1-4)Glc
In short: as §1

Glc(a1-6)Glc(a1-6)Glc = target: Glc(a1-6)Glc(a1-6)Glc
In short: as §1

[3] = target: Glc(a1-6)Glc(a1-6)Glc(a1-6)Glc
In short: as §1

GlcA(b1-6)Gal = target: GlcA(b1-6)Gal
In short: as §1

[4] = target: GlcNAc(b1-3)Gal(b1-4)GlcNAc(b1-3)Gal(b1-4)GlcNAc(b1-3)Gal(b1-4)GlcNAc(b1-3)Gal(b1-4)GlcNAc(b1-2)Man(a1-3)[GlcNAc(b1-3)Gal(b1-4)GlcNAc(b1-3)Gal(b1-4)GlcNAc(b1-3)Gal(b1-4)GlcNAc(b1-3)Gal(b1-4)GlcNAc(b1-2)Man(a1-6)]Man(b1-4)GlcNAc(b1-4)[Fuc(a1-6)]GlcNAc
In short: as §1

[5] = target: GlcNAc(b1-3)Gal(b1-4)GlcNAc(b1-3)[GlcNAc(b1-3)Gal(b1-4)GlcNAc(b1-3)]GalNAc
In short: as §1

GlcNAc(b1-3)Man = target: GlcNAc(b1-3)Man
In short: as §1

[6] = target: Man(a1-2)Man(a1-2)Man(a1-6)[Man(a1-3)]Man
In short: as §1

[7] = target: Man(a1-2)Man(a1-6)[Man(a1-3)]Man(a1-6)[Man(a1-2)Man(a1-2)Man(a1-3)]Man
In short: as §1

Man(a1-3)[Man(a1-6)]Man = target: Man(a1-3)[Man(a1-6)]Man
In short: as §1

[8] = target: Man(a1-3)[Man(a1-6)]Man(a1-6)[Man(a1-2)Man(a1-3)]Man(b1-4)GlcNAc(b1-4)GlcNAc
In short: as §1

[9] = target: Neu5Ac(a2-3)Gal(b1-3)[Fuc(a1-4)]GlcNAc(b1-3)Gal(b1-4)[Fuc(a1-3)]GlcNAc
In short: as §1

[10] = target: Neu5Ac(a2-3)Gal(b1-4)GlcNAc
In short: as §1

[11] = target: Neu5Ac(a2-3)Gal(b1-4)GlcNAc(b1-3)Gal(b1-4)GlcNAc(b1-3)Gal(b1-4)GlcNAc
In short: as §1

[12] = target: Neu5Ac(a2-3)Gal6S(b1-4)[Fuc(a1-3)]GlcNAc
In short: as §1

[13] = target: Neu5Ac(a2-6)Gal(b1-3)GlcNAc(b1-3)[Gal(b1-4)GlcNAc(b1-6)]Gal(b1-4)Glc
In short: as §1

[14] = target: Neu5Ac(a2-6)Gal(b1-4)GlcNAc
In short: as §1

[15] = target: Neu5Ac(a2-6)Gal(b1-4)GlcNAc(b1-2)Man(a1-3)[Neu5Ac(a2-6)Gal(b1-4)GlcNAc(b1-2)Man(a1-6)]Man(b1-4)GlcNAc(b1-4)[Fuc(a1-6)]GlcNAc
In short: as §1

[16] = target: Neu5Ac(a2-6)Gal(b1-4)GlcNAc(b1-3)GalNAc
In short: as §1

[17] = target: Neu5Ac(a2-6)Gal(b1-4)GlcNAc(b1-6)[Gal(b1-3)GlcNAc(b1-3)]Gal(b1-4)Glc
In short: as §1

[18] = target: Neu5Ac(a2-8)Neu5Ac(a2-3)Gal(b1-4)Glc
In short: as §1

[19] = target: Neu5Gc(a2-3)Gal(b1-4)GlcNAc(b1-3)Gal(b1-4)GlcNAc(b1-2)Man(a1-3)[Neu5Gc(a2-3)Gal(b1-4)GlcNAc(b1-3)Gal(b1-4)GlcNAc(b1-2)Man(a1-6)]Man(b1-4)GlcNAc(b1-4)GlcNAc
In short: as §1

[20] = target: Neu5Gc(a2-8)Neu5Gc(a2-6)Gal(b1-4)GlcNAc
In short: as §1

B1: Tamarinin (protein)
chain: CDDSARAGNIVVYWGQGGSDNSEGSLKEACKSGHYNMIVLQQLIVYDDGRDPDLNLGAHCSDCTKLEEQIKYCQNKDIKILLQIGQVVPTQEDVKDVTKNLSEYLLKNFFSGKSGPLGEVYLNGIDIASVPEGNNLKFDELVEALNDSSTERRIYLSASPLCVYPDYYLNKAIQTEKLDFLFVQFFYQNPCIYTEGNPENLFEAMKTWTKNVPESMIFMALPATPNLDGYIPPRVLNKEILPAVSEASNFAGVMIFDRYFDRFRKYSSKIK
glycan array binding signal (z-score) [1]: -0.238 | glycan array binding signal (z-score) (Gal6S(b1-4)GlcNAc6S): -0.214 | glycan array binding signal (z-score) (GalNAc3S(b1-4)GlcNAc): 2.59 | glycan array binding signal (z-score) (GalNAc6S(b1-4)GlcNAc): 2.4 | glycan array binding signal (z-score) [2]: -0.232 | glycan array binding signal (z-score) (Glc(a1-6)Glc(a1-6)Glc): -0.034 | glycan array binding signal (z-score) [3]: 0.415 | glycan array binding signal (z-score) (GlcA(b1-6)Gal): 0.165 | glycan array binding signal (z-score) [4]: -0.061 | glycan array binding signal (z-score) [5]: -0.332 | glycan array binding signal (z-score) (GlcNAc(b1-3)Man): 0.095 | glycan array binding signal (z-score) [6]: 14.1 | glycan array binding signal (z-score) [7]: -0.298 | glycan array binding signal (z-score) (Man(a1-3)[Man(a1-6)]Man): 0.04 | glycan array binding signal (z-score) [8]: -0.295 | glycan array binding signal (z-score) [9]: 3.05 | glycan array binding signal (z-score) [10]: -0.352 | glycan array binding signal (z-score) [11]: -0.251 | glycan array binding signal (z-score) [12]: -0.371 | glycan array binding signal (z-score) [13]: -0.386 | glycan array binding signal (z-score) [14]: -0.341 | glycan array binding signal (z-score) [15]: -0.131 | glycan array binding signal (z-score) [16]: 5.41 | glycan array binding signal (z-score) [17]: -0.361 | glycan array binding signal (z-score) [18]: -0.395 | glycan array binding signal (z-score) [19]: -0.36 | glycan array binding signal (z-score) [20]: -0.477

Reference: the supplement of paper PMC8728848
